Experimental data: ChEMBL document CHEMBL3988442, “University of Dundee, Small-Polar-MMV Screening Library” (2021)
For some of these results: Entries with a potency or affinity are not part of this list.

Key:
Parameters in all cases: scale not given: direction of the effect not stated beside the values
[1] = biological target: Protein translocase subunit SecA (Escherichia coli (strain K12)) (UniProt P10408); assay: Assay to Identify E. coli SecA ATPase Inhibitors; type: functional; details: 30 µM
Protein translocase subunit SecA (Escherichia coli (strain K12)), sequence (P10408 whole entry): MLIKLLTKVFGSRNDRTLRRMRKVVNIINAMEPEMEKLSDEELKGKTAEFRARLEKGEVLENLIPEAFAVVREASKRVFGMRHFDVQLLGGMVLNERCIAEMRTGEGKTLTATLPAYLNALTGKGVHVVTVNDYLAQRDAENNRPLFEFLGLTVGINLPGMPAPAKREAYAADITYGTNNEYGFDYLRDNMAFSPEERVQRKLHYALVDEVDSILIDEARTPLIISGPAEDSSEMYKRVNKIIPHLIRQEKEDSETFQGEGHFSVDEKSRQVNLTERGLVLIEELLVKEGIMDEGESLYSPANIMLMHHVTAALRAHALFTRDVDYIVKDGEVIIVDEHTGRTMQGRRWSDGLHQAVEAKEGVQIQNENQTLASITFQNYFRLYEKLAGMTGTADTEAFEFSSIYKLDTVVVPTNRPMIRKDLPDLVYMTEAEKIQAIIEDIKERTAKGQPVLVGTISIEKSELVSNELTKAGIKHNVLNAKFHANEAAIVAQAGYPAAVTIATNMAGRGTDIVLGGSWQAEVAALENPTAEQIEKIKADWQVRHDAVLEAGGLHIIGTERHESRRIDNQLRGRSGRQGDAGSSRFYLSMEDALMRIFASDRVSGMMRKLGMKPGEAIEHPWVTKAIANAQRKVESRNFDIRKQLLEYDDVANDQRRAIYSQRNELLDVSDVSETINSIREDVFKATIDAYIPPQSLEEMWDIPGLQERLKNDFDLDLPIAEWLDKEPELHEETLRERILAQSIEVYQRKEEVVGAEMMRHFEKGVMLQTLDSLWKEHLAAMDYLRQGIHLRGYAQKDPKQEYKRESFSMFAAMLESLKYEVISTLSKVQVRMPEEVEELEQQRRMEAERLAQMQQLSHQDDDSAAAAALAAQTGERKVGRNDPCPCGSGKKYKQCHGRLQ

[2] = biological target: T1, Ubiquitin-activating enzyme e1, putative (Leishmania donovani (strain BPK282A1)) (UniProt E9BSI1); assay: Leishmania donovani Ubiquitin Activating Enzyme (LdE1); type: functional; details: 30 µM
T1 sequence (whole entry): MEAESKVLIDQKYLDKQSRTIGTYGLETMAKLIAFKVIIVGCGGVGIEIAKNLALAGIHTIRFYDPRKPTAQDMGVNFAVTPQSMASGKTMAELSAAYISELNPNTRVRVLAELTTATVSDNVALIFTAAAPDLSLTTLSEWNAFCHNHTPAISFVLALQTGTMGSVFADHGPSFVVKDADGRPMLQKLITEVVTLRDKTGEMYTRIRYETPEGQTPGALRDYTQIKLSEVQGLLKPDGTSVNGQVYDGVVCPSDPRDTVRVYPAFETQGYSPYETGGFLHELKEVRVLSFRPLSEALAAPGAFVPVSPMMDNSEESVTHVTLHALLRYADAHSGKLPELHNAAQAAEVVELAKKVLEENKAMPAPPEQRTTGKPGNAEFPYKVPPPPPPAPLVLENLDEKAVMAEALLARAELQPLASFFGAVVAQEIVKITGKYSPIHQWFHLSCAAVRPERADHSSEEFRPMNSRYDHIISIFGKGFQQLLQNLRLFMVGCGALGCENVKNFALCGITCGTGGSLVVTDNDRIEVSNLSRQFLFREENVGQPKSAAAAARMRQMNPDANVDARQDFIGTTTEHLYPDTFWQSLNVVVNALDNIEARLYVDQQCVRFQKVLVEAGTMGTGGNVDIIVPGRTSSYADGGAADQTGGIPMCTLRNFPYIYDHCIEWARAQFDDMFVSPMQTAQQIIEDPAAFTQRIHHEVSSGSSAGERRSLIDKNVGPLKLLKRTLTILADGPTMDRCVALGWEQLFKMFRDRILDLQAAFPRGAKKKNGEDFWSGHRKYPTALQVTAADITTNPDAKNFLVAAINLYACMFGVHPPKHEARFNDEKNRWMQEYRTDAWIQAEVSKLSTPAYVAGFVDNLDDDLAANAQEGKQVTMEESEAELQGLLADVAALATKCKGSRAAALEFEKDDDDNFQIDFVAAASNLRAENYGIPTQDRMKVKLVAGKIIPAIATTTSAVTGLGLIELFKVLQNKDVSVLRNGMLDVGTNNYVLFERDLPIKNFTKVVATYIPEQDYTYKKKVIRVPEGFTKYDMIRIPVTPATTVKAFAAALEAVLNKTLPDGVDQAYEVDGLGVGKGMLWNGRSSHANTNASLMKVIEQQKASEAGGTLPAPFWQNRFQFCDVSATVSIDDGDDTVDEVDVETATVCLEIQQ

[3] = biological target: AMP-activated protein kinase, AMPK (Homo sapiens) (UniProt P54646+O43741+P54619+Q9UGJ0+Q9Y478+Q13131+Q9UGI9); assay: AMP-dependent Kinase enzyme assay. An in vitro enzyme assay that detects ADP turnover that is directly proportional to AMPK activity. This uses naive AMPK that is activated during the assay with MK-8722; type: functional; details: 30 µM
[4] = biological target: Sialic acid-binding Ig-like lectin 9 (Homo sapiens) (UniProt Q9Y336); assay: Hs-Siglec9 ALPHAscreen SOP 20170721; details: 10 µM
Sialic acid-binding Ig-like lectin 9 (Homo sapiens), sequence (Q9Y336 whole entry): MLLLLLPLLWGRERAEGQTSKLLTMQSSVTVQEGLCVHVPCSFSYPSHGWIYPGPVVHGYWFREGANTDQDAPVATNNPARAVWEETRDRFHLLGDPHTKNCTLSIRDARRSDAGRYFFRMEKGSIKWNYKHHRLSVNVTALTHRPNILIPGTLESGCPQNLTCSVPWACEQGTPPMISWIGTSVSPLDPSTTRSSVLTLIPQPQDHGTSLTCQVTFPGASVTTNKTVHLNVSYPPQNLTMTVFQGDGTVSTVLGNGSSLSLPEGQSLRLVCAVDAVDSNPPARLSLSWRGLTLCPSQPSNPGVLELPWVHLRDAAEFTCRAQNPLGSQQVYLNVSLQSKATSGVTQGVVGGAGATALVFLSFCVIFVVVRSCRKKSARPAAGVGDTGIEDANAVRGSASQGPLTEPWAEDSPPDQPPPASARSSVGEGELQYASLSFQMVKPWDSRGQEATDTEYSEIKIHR

Trypanosoma cruzi = assay: Trypanosoma cruzi phosphomannomutase and mannose-1-phosphate guanylyltransferase assay; type: functional; details: 10 µM
[5] = biological target: T2, Arginase-2, mitochondrial (Homo sapiens) (UniProt P78540); assay: in vitro enzyme assay to detect the production of urea directly proportional to the activity of Arginase II; type: functional; details: 33.3 µM; also: in the data most compounds retested in dose-response had high values
T2 sequence (whole entry): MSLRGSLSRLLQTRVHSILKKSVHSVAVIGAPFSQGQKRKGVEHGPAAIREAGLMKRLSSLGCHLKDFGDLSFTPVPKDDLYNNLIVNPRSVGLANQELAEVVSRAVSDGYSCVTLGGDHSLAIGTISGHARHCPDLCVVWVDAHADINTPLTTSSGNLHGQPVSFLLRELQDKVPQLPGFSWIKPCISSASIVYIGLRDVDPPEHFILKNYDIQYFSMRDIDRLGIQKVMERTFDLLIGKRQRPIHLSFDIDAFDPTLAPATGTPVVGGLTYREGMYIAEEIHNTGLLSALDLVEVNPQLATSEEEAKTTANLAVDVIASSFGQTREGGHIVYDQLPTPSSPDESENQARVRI

[6] = biological target: T3, Proteasome subunit beta (Trypanosoma cruzi) (UniProt O96673); assay: Trypanosoma cruzi proteasome chymotrypsin-like activity (TcProtChymo) assay.; also: in the data most compounds retested in dose-response had high values; type: functional; details: 9.37 µM
T3 sequence (whole entry): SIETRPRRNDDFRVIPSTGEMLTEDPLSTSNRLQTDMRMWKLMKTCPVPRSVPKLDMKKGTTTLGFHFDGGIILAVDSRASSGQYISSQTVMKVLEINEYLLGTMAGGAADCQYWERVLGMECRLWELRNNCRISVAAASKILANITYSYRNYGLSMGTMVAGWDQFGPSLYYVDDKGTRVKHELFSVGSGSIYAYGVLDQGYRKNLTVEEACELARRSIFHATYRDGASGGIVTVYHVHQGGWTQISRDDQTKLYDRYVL

Homo sapiens = organism: Homo sapiens; assay: To identify inhibition of the IFN signalling (Jak-Stat) pathway via expression of an eGFP reporter gene under the control of an IFN-stimulated response element (ISRE) containing MxA promoter.; type: functional; details: 30 µM
[7] = biological target: T4, Tyrosyl-tRNA synthetase, putative (Trypanosoma cruzi (strain CL Brener)) (UniProt Q4DSP6); assay: Trypanosoma cruzi tyrosyl tRNA synthetase (TcYRS) _High Tyrosine SOP; type: functional; details: 30 µM; also: in the data most compounds retested in dose-response had high values
T4 sequence (whole entry): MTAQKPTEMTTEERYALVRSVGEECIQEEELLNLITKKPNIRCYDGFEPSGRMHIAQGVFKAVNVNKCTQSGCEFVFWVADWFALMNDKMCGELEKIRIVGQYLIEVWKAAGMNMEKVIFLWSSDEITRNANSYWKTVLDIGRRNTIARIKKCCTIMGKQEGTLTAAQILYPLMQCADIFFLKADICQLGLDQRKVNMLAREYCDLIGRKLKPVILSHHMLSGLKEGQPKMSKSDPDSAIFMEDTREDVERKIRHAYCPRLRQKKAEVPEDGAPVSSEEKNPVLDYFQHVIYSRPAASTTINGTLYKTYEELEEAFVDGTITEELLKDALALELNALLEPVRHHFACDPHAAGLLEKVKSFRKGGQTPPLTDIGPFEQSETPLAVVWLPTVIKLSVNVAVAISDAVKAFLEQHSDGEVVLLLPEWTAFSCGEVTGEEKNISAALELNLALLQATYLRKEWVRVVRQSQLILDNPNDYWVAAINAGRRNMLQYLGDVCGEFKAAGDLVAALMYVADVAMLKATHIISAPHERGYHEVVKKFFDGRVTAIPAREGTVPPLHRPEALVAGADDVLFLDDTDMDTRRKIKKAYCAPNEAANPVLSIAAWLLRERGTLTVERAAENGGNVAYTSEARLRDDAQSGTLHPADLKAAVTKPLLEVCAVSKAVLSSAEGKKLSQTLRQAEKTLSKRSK

[8] = biological target: T4, Tyrosyl-tRNA synthetase, putative (Trypanosoma cruzi (strain CL Brener)); assay: Trypanosoma cruzi tyrosyl tRNA synthetase (TcYRS) SOP; type: functional; details: 30 µM
[9] = biological target: Chromo domain-containing protein 1 (Saccharomyces cerevisiae (strain ATCC 204508 / S288c) (Baker's yeast)) (UniProt P32657); assay: ScCHD-1 Enzyme Inhibition Assay; type: functional; details: 30 µM; also: in the data most compounds retested in dose-response had high values
Chromo domain-containing protein 1 (Saccharomyces cerevisiae (strain ATCC 204508 / S288c) (Baker's yeast)), sequence (P32657 whole entry, the tested form may be a part): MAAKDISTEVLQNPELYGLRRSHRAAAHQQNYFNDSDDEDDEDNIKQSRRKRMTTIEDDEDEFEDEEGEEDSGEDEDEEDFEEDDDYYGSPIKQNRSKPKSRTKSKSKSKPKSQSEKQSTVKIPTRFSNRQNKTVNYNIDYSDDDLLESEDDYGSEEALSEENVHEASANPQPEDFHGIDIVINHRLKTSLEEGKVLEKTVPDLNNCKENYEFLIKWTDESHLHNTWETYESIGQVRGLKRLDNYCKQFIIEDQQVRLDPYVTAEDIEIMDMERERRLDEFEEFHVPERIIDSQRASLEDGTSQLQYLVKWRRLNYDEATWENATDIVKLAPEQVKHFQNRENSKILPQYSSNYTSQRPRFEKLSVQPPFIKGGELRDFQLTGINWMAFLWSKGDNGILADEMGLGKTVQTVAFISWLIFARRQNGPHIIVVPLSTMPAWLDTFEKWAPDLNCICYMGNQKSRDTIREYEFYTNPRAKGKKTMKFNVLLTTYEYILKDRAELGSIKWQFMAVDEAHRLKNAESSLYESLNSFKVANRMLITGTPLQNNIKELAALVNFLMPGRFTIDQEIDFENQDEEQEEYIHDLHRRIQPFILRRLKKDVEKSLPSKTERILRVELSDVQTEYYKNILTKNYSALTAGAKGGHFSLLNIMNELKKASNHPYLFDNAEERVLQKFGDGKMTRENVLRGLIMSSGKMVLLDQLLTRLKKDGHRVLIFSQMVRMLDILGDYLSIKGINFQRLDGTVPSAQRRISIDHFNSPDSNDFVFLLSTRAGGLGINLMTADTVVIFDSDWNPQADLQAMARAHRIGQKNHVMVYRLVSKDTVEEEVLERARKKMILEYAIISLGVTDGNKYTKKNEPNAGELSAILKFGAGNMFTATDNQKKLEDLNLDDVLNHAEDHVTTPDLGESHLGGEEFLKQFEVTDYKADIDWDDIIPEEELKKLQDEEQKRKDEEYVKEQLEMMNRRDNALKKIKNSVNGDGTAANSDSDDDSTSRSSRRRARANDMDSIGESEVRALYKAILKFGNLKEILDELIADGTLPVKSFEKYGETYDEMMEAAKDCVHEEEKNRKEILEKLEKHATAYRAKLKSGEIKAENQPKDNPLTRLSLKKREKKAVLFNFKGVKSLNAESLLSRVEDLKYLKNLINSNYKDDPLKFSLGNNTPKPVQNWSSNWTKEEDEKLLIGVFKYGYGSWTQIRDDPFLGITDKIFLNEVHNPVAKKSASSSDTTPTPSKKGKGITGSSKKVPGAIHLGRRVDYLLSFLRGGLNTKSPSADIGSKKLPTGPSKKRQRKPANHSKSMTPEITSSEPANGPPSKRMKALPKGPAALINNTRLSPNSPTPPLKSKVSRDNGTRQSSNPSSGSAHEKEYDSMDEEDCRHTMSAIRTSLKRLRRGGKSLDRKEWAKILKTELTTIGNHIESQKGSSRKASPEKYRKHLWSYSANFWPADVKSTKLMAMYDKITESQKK

Row | Structure (SMILES) | Percent Effect [1] | Percent Effect [2] | Percent Effect [3] | Percent Effect [4] | Percent Effect (Trypanosoma cruzi) | Percent Effect [5] | Percent Effect [6] | Percent Effect (Homo sapiens) | Percent Effect [7] | Percent Effect [8] | Percent Effect [9]
1 | CSc1nccn1-c1cccc(C(=O)NCC2CC2)c1 | -4.93% | 7.89% | 0.0421% | 2.24% | 6.82% | -1.44% | 3.13% | 2.37% | 5.42% | 13.6% | 2.32%
2 | CCN(CC)C(=O)c1nnn(-c2ccc(C)cc2)c1C1CC1 | -2.41% | 13.5% | -1.1% | 9.18% | 6.04% | 1.29% | -1.62% | 6.05% | 0% | 18.3% | -3.92%
3 | Cc1nc(Nc2nccs2)cc(C2CCCN2C2CCOCC2)n1 (stereo unspecified) | -6.58% | 12.2% | 4.38% | 1.96% | 4.35% | -3.48% | 8.89% | 6.9% | 6.45% | 14.3% | -16.1%
4 | O=C1N(c2cccc(Cl)c2)Cc2nc(=O)n(Cc3cccc(F)c3)n21 | -2.59% | -1.33% | 3.81% | 5.37% | -4.71% | -10.4% | 6.1% | 7.11% | -1.06% | 2.56% | -8.79%
5 | COc1ccc(CNC(=O)CNc2cc3c(cc2Cl)OCCCO3)cc1 | -3.73% | -2.7% | 2.47% | -4.48% | -2.25% | 0.744% | 3.35% | 11.5% | 1.07% | 1.24% | -1.22%
6 | COc1cccc(CNC(=O)C(c2cccc(F)c2)N2CCOCC2)c1 (stereo unspecified) | -6.42% | 18.4% | -1.09% | 6.14% | 2.82% | -5.92% | 4.12% | 5.78% | 6.38% | 18.2% | -11.1%
7 | CCN(CC1CN(Cc2ncc(C)o2)CCO1)c1cccnn1 (stereo unspecified) | -4.91% | -2.67% | -8.97% | 2.4% | 5.16% | 2.6% | 12.2% | 12% | 7.1% | 6.17% | -0.756%
8 | O=C(c1cnco1)N1C[C@@H]2CC[C@H](Oc3ccccc3F)[C@@H]2C1 | -8.63% | -6.76% | 3.39% | -7.43% | -3.16% | -2.09% | 3.74% | 25.5% | -4.3% | -9.09% | -6.6%
9 | CC(C)CNC(=O)CN1C=Nc2ccccc2S1(=O)=O | -6.73% | 7.89% | 0.627% | -6.85% | -10.6% | 2.16% | -1.95% | 2.69% | 0.493% | 6.17% | -5%
10 | CC1CN(Cc2noc(C3CC3)n2)CCN1Cc1nccn1C (stereo unspecified) | -5.15% | 2.53% | -12.8% | 3.3% | 5.19% | -2.66% | 1.72% | 8.77% | 6.4% | 11.4% | -1.35%
11 | O=C(c1ccc(Cl)o1)N1CCCN(Cc2cscn2)CC1 | -5.01% | 15.6% | -7.43% | -4.3% | 4.02% | -2.74% | 16.1% | 0.576% | 6.67% | 14.1% | -17.3%
